For part of these data: Potency and affinity values are given separately. Calls of active or inactive are those of the source.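 Rule for the calls, unless noted: active = fluorescence ratio normalized to control raised more than 50% in primary screen plus both repeat runs; inactive = the rest.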
Assays:
[1] = tested on: TRPC4 beta (transient receptor potential cation channel C4), mouse; experiment: TRPC4 cation channel opening, retest – cell-based, Fluo4 calcium, HEK293 TRPC4beta/mu-opioid, duplicates, 10 µM, confirmation (AID 2426); settings: Fluo4 calcium fluorescence, at 10 µM; stronger effect = higher value
[2] = tested on: transient receptor potential cation channel C4 beta (TRPC4), mouse; experiment: TRPC4 cation channel opening, second retest – cell-based, second round, Fluo4, HEK293 TRPC4beta/mu-opioid, 1 µM, confirmation (AID 2461;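 active = primary screen active and over 50% activation in each of two duplicate runs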); settings: Fluo4 calcium fluorescence, at 1 µM; stronger effect = higher value
[3] = tested on: TRPC4 (transient receptor potential cation channel C4 beta), mouse; experiment: potentiation of DAMGO EC20 TRPC4 response – cell-based, second round, Fluo-4, HEK293 TRPC4beta/mu-opioid, 1 µM, confirmation (AID 2554;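 active = primary screen hit whose fluorescence ratio, in both repeats, exceeds the weak agonist control mean by 3 SD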); settings: DAMGO EC20, Fluo-4 calcium flux, at 1 µM; stronger effect = higher value
[4] = tested on: TRPC4 beta (transient receptor potential cation channel C4), mouse; experiment: potentiation of DAMGO EC20 TRPC4 response – cell-based, Fluo-4, HEK293 TRPC4beta/mu-opioid, confirmation (AID 2555;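 active = primary screen hit whose calcium fluorescence ratio, in both repeats, exceeds the weak agonist control mean by 3 SD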); settings: DAMGO EC20, Fluo-4 calcium flux, at 10 µM; stronger effect = higher value
[5] = target: Short transient receptor potential channel 4 (Mus musculus) (UniProt Q9QUQ5); experiment: blockers of DAMGO-evoked TRPC4 calcium flux – cell-based, Fluo4, HEK293 TRPC4beta/mu-opioid, confirmation (AID 2636;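 active = calcium signal cut by more than 3 SD below the full-agonist control yet still positive, in both repeats and the earlier primary screen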); settings: at 10 µM; stronger effect = higher value
[6] = target: Short transient receptor potential channel 4 (Mus musculus) (UniProt Q9QUQ5); experiment: blockers of DAMGO-evoked TRPC4 calcium flux – cell-based, second round, Fluo4, HEK293 TRPC4beta/mu-opioid, 1 µM, confirmation (AID 2637;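 active = calcium signal ratio cut to more than 3 SD under the fully stimulated control mean yet still positive, in both repeats and the primary screen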;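 for inhibition: percent of integrated ratio relative to wells lacking test compound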); settings: at 1 µM; stronger effect = higher value
[7] = target: Short transient receptor potential channel 4 (Mus musculus) (UniProt Q9QUQ5); experiment: calcium entry via TRPC4 opening agents – cell-based, HEK293 TRPC4/mu-opioid, Fluo-4 calcium, dose response (AID 434937;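 active = primary screen activator hit with a dose response curve and TRPC4 channel activation at any tested dose; inactive = no activation, no dose response, or not a primary hit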)
[8] = target: Short transient receptor potential channel 4 (Mus musculus) (UniProt Q9QUQ5); experiment: potentiation of DAMGO-evoked TRPC4 calcium signal – cell-based, HEK293 TRPC4/mu-opioid, Fluo-4 calcium, EC20 DAMGO, dose response (AID 434941;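 active = earlier screen potentiator hit that boosts the TRPC4 ion channel at some dose, with a dose response; inactive = no potentiation, no dose response, or not a prior hit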;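 note: calcium entry triggered by an EC20 dose of DAMGO at the co-expressed mu-opioid receptor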)
[9] = target: Short transient receptor potential channel 6 (Mus musculus) (UniProt Q61143); experiment: TRPC6 blockade by TRPC4 inhibitor hits – cell-based, HEK293, membrane potential dye, duplicate, selectivity assay for TRPC4 inhibitor project, confirmation (AID 434948;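 active = active in primary screen and both duplicates, each dropping signal beyond three positive-control SD with fluorescence still positive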); settings: HEK293 TRPC6, membrane potential dye fluorescence, at 10 µM, stimulated with maximal-effect acetylcholine; stronger effect = higher value
[10] = target: Short transient receptor potential channel 6 (Mus musculus) (UniProt Q61143); experiment: TRPC6 opening by TRPC4 activator hits – cell-based, HEK293, membrane potential dye, duplicate, selectivity assay for TRPC4 activator project, confirmation (AID 434950;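 active = membrane potential signal rise above negative control mean plus 3 SD in both duplicates, also active in the earlier TRPC4 screen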); settings: HEK293 TRPC6, membrane potential fluorescence, at 10 µM; activation: stronger effect = higher value; outcome: activation
[11] = target: Short transient receptor potential channel 6 (Mus musculus) (UniProt Q61143); experiment: positive modulators of mouse TRPC6 channel – HEK293 cells, membrane potential dye, duplicate, selectivity assay for TRPC4 potentiator project, confirmation (AID 434952;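 active = compound raising the membrane signal above positive-control mean plus 3 SD in both repeats, and a primary screen hit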); settings: HEK293 TRPC6, membrane potential dye fluorescence, at 10 µM, maximal acetylcholine added after compound; stronger effect = higher value
[12] = target: Short transient receptor potential channel 4 (Mus musculus) (UniProt Q9QUQ5); experiment: calcium flux activators in TRPC4/5HT1a cells, counter-screen for TRPC4 activator project, cell-based, second counter screen, HEK293 TRPC4/5HT1a, Fluo-4 (AID 434977;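 active = calcium signal rise above buffer-control mean plus 5 SD in both duplicates, and also a hit in the primary screen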); settings: Fluo-4 calcium flux, at 10 µM; stronger effect = higher value
[13] = serotonin-gated TRPC4 signal block – cell-based, second counter screen, HEK293 TRPC4/5HT1a, Fluo-4, counter-screen for TRPC4 inhibitor project, confirmation (AID 434978;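 active = primary screen active whose calcium signal fell more than 3 SD beyond the full-serotonin control mean in both duplicate plates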); settings: Fluo-4 calcium flux, at 10 µM, serotonin added to trigger calcium flux; stronger effect = higher value
[14] = tested on: TRPC4 (mouse), co-expressed with 5HT1a in HEK293; experiment: enhancement of serotonin-evoked TRPC4 response – cell-based, second counter screen, HEK293 TRPC4/5HT1a, Fluo-4, counter-screen for TRPC4 potentiator project, confirmation (AID 434979;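 active = signal rise over 3 SD above mean of control wells given weak agonist, in both repeats and first screen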); settings: Fluo-4 calcium flux, at 10 µM, serotonin added at its EC20 dose; stronger effect = higher value
[15] = nonspecific calcium rise without TRPC4 – cell-based, HEK293 mu-opioid receptor line, counter-screen for TRPC4 activator project, confirmation (AID 449723;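 active = hit in primary screen, with calcium signal over 5 SD above buffer well mean in both duplicates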;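 note: counter screen cells carry the mu-opioid receptor alone and lack TRPC4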); settings: HEK293 mu-opioid cells, Fluo-4 calcium fluorescence, at 10 µM; stronger effect = higher value
[16] = nonspecific potentiation of DAMGO calcium response – cell-based, HEK293 mu-opioid receptor line, counter-screen for TRPC4 allosteric potentiator project, confirmation (AID 449724;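 active = calcium signal rise more than 3 SD above the low-dose agonist control mean, in both duplicate plates and the primary screen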); settings: HEK293 mu-opioid receptor cells, Fluo-4 calcium flux, at 10 µM, compound added before EC20 DAMGO stimulus; stronger effect = higher value

Chain of Short transient receptor potential channel 4 (Mus musculus) (Q9QUQ5 whole entry, looked up): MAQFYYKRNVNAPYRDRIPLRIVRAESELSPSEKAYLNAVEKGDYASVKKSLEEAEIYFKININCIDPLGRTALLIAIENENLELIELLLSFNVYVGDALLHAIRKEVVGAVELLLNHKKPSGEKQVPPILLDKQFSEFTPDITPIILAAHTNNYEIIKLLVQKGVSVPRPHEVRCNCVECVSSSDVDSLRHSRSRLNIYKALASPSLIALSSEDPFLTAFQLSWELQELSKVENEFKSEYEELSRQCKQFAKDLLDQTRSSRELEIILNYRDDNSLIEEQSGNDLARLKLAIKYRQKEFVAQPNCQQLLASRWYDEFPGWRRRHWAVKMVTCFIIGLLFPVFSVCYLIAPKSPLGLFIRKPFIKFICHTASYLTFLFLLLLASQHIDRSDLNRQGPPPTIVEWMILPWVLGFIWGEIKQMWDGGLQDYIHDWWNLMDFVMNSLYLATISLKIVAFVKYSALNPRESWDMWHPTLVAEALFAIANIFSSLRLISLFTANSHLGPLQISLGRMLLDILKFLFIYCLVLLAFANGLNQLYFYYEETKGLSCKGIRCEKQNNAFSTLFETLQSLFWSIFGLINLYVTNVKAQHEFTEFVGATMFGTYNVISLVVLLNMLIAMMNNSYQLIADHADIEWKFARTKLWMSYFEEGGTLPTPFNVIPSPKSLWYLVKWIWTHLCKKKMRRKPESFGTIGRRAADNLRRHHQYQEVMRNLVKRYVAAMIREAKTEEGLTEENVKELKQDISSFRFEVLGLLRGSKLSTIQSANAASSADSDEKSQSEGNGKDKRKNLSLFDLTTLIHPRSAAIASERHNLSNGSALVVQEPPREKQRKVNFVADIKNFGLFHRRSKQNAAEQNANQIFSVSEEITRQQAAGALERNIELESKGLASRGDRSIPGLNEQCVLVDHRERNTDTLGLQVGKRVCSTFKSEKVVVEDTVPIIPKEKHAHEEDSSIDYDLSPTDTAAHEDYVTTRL
Chain of Short transient receptor potential channel 6 (Mus musculus) (Q61143 whole entry, looked up): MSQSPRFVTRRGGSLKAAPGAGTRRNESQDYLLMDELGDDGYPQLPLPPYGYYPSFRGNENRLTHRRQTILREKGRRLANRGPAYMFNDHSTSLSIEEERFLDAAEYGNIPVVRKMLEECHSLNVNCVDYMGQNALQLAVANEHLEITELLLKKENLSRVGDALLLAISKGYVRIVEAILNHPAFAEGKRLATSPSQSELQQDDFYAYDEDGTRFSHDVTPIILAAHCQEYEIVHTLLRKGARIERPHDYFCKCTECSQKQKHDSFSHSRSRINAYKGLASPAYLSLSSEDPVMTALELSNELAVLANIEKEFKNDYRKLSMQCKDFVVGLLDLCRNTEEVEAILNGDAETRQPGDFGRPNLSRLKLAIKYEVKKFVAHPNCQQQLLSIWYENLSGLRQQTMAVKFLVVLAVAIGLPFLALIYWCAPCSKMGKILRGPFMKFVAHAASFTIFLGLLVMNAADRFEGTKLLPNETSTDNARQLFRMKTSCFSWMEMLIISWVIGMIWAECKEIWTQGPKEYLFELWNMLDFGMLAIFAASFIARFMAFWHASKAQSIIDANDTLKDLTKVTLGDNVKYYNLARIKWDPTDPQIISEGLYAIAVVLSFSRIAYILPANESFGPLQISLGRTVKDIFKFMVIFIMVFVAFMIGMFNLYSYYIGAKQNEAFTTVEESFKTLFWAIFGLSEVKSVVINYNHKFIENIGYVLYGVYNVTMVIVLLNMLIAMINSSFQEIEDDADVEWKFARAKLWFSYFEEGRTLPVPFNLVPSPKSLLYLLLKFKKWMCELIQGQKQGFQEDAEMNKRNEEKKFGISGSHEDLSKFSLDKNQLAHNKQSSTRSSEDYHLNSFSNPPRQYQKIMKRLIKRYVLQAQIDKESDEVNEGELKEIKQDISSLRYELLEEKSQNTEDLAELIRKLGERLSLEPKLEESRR

Compound | outcome [1] | outcome [2] | outcome [3] | outcome [4] | inhibition [5] | inhibition [6] | outcome [7] | outcome [8] | outcome [9] | outcome [10] | outcome [11] | outcome [12] | inhibition [13] | outcome [14] | outcome [15] | outcome [16] | outcome [6] | inhibition [9]
Cc1[nH]n(C)c(=O)c1C(=O)c1c(-c2c(Cl)cccc2Cl)noc1C | inactive | inactive | inactive | inactive | 90% (active) | 42% (active) | inactive | inactive | inactive | inactive | inactive | inactive | 27.3% (active) | inactive | inactive | inactive |  | 
O=C(NCCN1CCOCC1)c1cc2sccc2n1Cc1ccc(F)cc1 | inactive | inactive | inactive | inactive | 74% (active) | 49% (active) | inactive | inactive | inactive | inactive | inactive | inactive | 33.8% (active) | inactive | inactive | inactive |  | 
O/N=C/c1ccccc1Oc1ccc(Cl)cc1 | inactive | inactive | inactive | inactive | 98% (active) |  | inactive | inactive | inactive | inactive | inactive | inactive | 7.58% (active) | inactive | inactive | inactive | inactive | 
COc1cc(/C=C2\SC(=O)N(c3ccccc3Cl)C2=O)cc([N+](=O)[O-])c1O | inactive | inactive | inactive | inactive | 84% (active) |  | inactive | inactive | inactive | inactive | inactive | inactive | 26% (active) | inactive | inactive | inactive | inactive | 
CNc1nc(SCc2ccccc2Cl)nc2c1CCCC2 | inactive | inactive | inactive | inactive | 90% (active) |  | inactive | inactive | inactive | inactive | inactive | inactive | 13.9% (active) | inactive | inactive | inactive | inactive | 
CCOc1ccc(Cl)cc1/C=N/O | inactive | inactive | inactive | inactive | 86% (active) |  | inactive | inactive |  | inactive | inactive | inactive | 39.8% (active) | inactive | inactive | inactive | inactive | 2% (active)
CC(C)(C)Cc1nc2ccccc2n1CCc1ccccc1 | inactive | inactive | inactive | inactive | 82% (active) | 64% (active) | inactive | inactive | inactive | inactive | inactive | inactive | 17.2% (active) | inactive | inactive | inactive |  | 
Cc1cc([N+](=O)[O-])ccc1NCc1ccco1 | inactive | inactive | inactive | inactive | 92% (active) |  | inactive | inactive | inactive | inactive | inactive | inactive | 14.5% (active) | inactive | inactive | inactive | inactive | 
COC(=O)c1ccc(Nc2cc(C)nc3ccccc23)cc1 | inactive | inactive | inactive | inactive | 98% (active) |  | inactive | inactive |  | inactive | inactive | inactive | 19.9% (active) | inactive | inactive | inactive | inactive | 50% (active)
Cc1ccc(C)c2nc3sc(C(=O)O)cc3cc12 | inactive | inactive | inactive | inactive | 83% (active) |  | inactive | inactive | inactive | inactive | inactive | inactive | 30.9% (active) | inactive | inactive | inactive | inactive | 
O=C(NCCCN1CCN(c2cccc(Cl)c2)CC1)C1CCC(=O)N1Cc1ccccc1Cl (stereo not given) | inactive | inactive | inactive | inactive | 90% (active) | 52% (active) | inactive | inactive | inactive | inactive | inactive | inactive | 35.9% (active) | inactive | inactive | inactive |  | 
Cc1ccc2cc(CN(CCN3CCOCC3)C(=O)NCc3ccccc3)c(=O)[nH]c2c1C | inactive | inactive | inactive | inactive | 80% (active) | 42% (active) | inactive | inactive | inactive | inactive | inactive | inactive | 34% (active) | inactive | inactive | inactive |  | 
COc1ccc(Nc2nc(NCC3CCCO3)c3ccccc3n2)c(OC)c1 (stereo not given) | inactive | inactive | inactive | inactive | 93% (active) | 50% (active) | inactive | inactive |  | inactive | inactive | inactive | 41.4% (active) | inactive | inactive | inactive |  | 5.5% (active)
CC(=O)N1CCN(c2ccccc2NC(=O)c2ccc3ccccc3c2)CC1 | inactive | inactive | inactive | inactive | 85% (active) | 74% (active) | inactive | inactive | inactive | inactive | inactive | inactive | 36.5% (active) | inactive | inactive | inactive |  | 
O=C(COC(=O)Cn1cnc2ccccc2c1=O)Nc1ccccc1Sc1ccc(Cl)cc1 | inactive | inactive | inactive | inactive | 62% (active) | 43% (active) | inactive | inactive | inactive | inactive | inactive | inactive | 26.1% (active) | inactive | inactive | inactive |  | 

Source: PubChem BioAssay
